Broadly, the inhibition is the relative decrease from the control value, in per cent.

Among all 290,000 compounds or so, about 3,000 (1%) were called active. Cut-off read from the data, not from the text of the source: active = inhibition mostly above about 36% (no sharp cut-off); inactive = mostly below about 34%. Only a selection was taken, and actives are over-represented in it overall.

The record followed here is PubChem BioAssay AID1578 (Sanford-Burnham Center for Chemical Genomics, 2009).

The assay in a line: inhibition of NOD1-driven NF-kB reporter – cell-based, luminescence, uHTS, primary screen (AID 1578).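 Note: HEK-293T reporter cells stimulated with the NOD1 agonist gamma-tri-DAP.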 To be noted: NOD1-driven NF-kB luciferase reporter cells, at 4 µM, hits give high values.
Regarding `COc1ccc(CC(=O)NNC(=O)COc2ccc3ccccc3c2)cc1`, the inhibition is -32% (inactive).
For the compound `O=C(CCCCC(=O)NCCCc1ccccc1)NCCCc1ccccc1`, the inhibition is -23.1% (inactive).
In the case of `CCN(CC)S(=O)(=O)c1ccc(S(=O)(=O)Nc2ccc(C(=O)N3CCCC3)cc2)cc1`, the inhibition is -2.4% (inactive).
As to `Nc1nc(=S)[nH]c2c1C1(CCCC1)Cc1ccccc1-2`, the inhibition was 14.3% (inactive).
As to `COCCNC(=O)c1ccc(C)c(NC(=O)C2=C(C)OCCS2)c1`, the inhibition was -9.9% (inactive).
For the compound `O=[N+]([O-])c1ccc(Nc2ccccc2O)c2nonc12`, the inhibition is -3.2% (inactive).
As for `O=C(COC(=O)c1cncc(Br)c1)NCCC1=CCCCC1`, the figure is -8.5% (inactive); as for `Cc1ccc(S(=O)(=O)NC(CN2CCOCC2)=NCCNS(=O)(=O)c2ccccc2)cc1`, 31.6% (inactive).
`COc1ccc(C(=O)C[n+]2ccc3ccccc3c2C)cc1`: the inhibition was -2.3% (inactive).
As for `O=C(Nc1nc2ccccc2[nH]1)c1ccccc1F`, the figure is 77.3% (active).
As to `O=c1nc(SCc2c(F)cccc2Cl)nc(-c2ccc(Cl)cc2)[nH]1`, the inhibition is 9.8% (inactive).
`COc1ccc(NC(=O)Cc2c(C)n(C(=O)c3ccc(Cl)cc3)c3ccc(OC)cc23)cc1`: the inhibition was -13.3% (inactive).
Then `CS(=O)(=O)c1ccc(Cl)c(NC(=O)CCc2ccccc2)c1`, with -34.6% (inactive); and `CCOc1ccccc1NC(=O)Nc1cnccn1`, with 11.8% (inactive).
Then `CC(Sc1nc(-c2ccccc2)cc(C(F)(F)F)n1)C(=O)N1CCC(C(N)=O)CC1` (stereo not given), with 62.8% (active); and `CCN1C(=O)c2cccc3c(S(=O)(=O)NCc4ccco4)ccc1c23`, with -23% (inactive).
For `Cc1ccc(C(=O)NNC(=S)NC(=O)c2ccc(Cl)cc2)cc1`, the inhibition was 31.1% (inactive).
As for `COc1ccc(-c2cn[nH]c2-c2ccc(OCc3ccc([N+](=O)[O-])cc3)cc2O)cc1OC`, the inhibition was 34.4% (inactive).
As for `O=C(COn1nnc2ccc(C(F)(F)F)cc21)Nc1c(Cl)cccc1Cl`, the figure is -17.9% (inactive); as for `Oc1ccc(Cl)cc1C=Nc1ccc2c3c(cccc13)CC2`, 38.7% (inactive).
Then `O=C(CSc1nnc(Cn2nnc3ccccc32)o1)N(Cc1ccc(Cl)cc1)c1ccccc1`, with 48.7% (active).
For `O=C(Nc1ccccc1)C12CC3CC(C1)CC(n1cnc([N+](=O)[O-])n1)(C3)C2`, the inhibition was 1.9% (inactive).
Regarding `O=C(COC(=O)/C=C/C(=O)N1CCN(c2ccccc2)CC1)NC(c1ccccc1)c1ccccc1`, the inhibition is 76.2% (active).
As for `CCCc1[nH][nH]c(=O)c1C(c1ccc(Cl)cc1)C(C#N)C#N` (stereo not given), the figure is 3.7% (inactive); as for `O=C(NCC(=O)N(c1ccc(Cl)cc1)C(C(=O)NC1CCCC1)c1ccncc1)c1ccco1` (stereo not given), -13.1% (inactive).
As for `COc1ccc(C2NCCc3cc(OC)c(OC)cc32)cc1OC` (stereo not given), the figure is -2.7% (inactive).
As to `C=CCOc1ccccc1C(=O)/C=C1/C(=O)Nc2ccccc21`, the inhibition is 37.3% (active).
Then `CCC(C)(C)c1ccc(OCCCC[n+]2ccccc2)c(C(C)(C)CC)c1`, with 11.8% (inactive).
Then `O=C(N/N=C/c1ccc(-c2ccccc2)o1)c1ccccc1O`, with -1.6% (inactive).
Take `O=C(CCc1nnc(CCCCc2ccccc2)o1)NCCn1cccn1`: the inhibition is -24.1% (inactive).
Regarding `Cc1ccccc1C(=O)N/N=C/c1ccc([N+](=O)[O-])s1`, the inhibition was 11% (inactive).
Then `CCN(c1ccccc1)S(=O)(=O)c1cccc(C(=O)N2CCN(S(=O)(=O)c3ccccc3)CC2)c1`, with -20.1% (inactive).
For the compound `COC(=O)c1ccc(CC(=O)c2nc3ccccc3s2)cc1`, the inhibition is -21.3% (inactive).
In the case of `CC12CC(NC(=O)N1c1cccc(C(=O)N3CCN(c4ccccn4)CC3)c1)c1ccccc1O2` (stereo not given), the inhibition is -1.9% (inactive).
As for `CC(C)CCNC(=O)c1ccc2c(SCC(=O)O)c3c(nc2c1)CCCC3`, the figure is -29.5% (inactive); as for `CC1(C)C2CCC1(C)C(OC(=O)C[n+]1ccccc1N)C2` (stereo not given), -14.7% (inactive).
As for `O=C(Nc1nccs1)c1cn2ccccc2n1`, the inhibition is 22.8% (inactive).
On to `c1ccc(-c2csc3ncnc(NCC4COc5ccccc5O4)c23)cc1` (stereo not given), for which the inhibition is 75.2% (active).
As for `COC(=O)c1c(C)noc1-c1ccc(Cl)cc1`, the figure is -8.4% (inactive).
Take `C=C(C(=O)c1ccccc1)C(C)C(=C)C(=O)c1ccccc1`: the inhibition is 99% (active).
As for `COCc1cc(NCc2ccc(Cl)cc2)nc(C)n1`, the inhibition was 21% (inactive).
With `Oc1[nH]c2ccccc2c1N=Nc1cccc(Cl)c1`, the inhibition is -10.3% (inactive).
Consider `COc1ccccc1NC(=O)C(=O)N/N=C/c1cccs1`, for which the inhibition is -36% (inactive).
In the case of `CCc1c(C)nc(Nc2nc(C)c3ccc(OC)cc3n2)[nH]c1=O`, the inhibition is -7.1% (inactive).
Then `c1ccc(CCn2nnnc2C(c2cccs2)N2CCN(Cc3ccc4c(c3)OCO4)CC2)cc1` (stereo not given), with -12.4% (inactive); and `Cc1ccccc1-n1c(C)cc(/C=N/Nc2ccc([N+](=O)[O-])cn2)c1C`, with -119% (inactive).
In the case of `COc1ccc(-c2cc(C)no2)cc1S(=O)(=O)NCCCN1CCN(c2ccccc2)CC1`, the inhibition was -7.4% (inactive).
With `Cc1cc[n+](CC(=O)c2cccc([N+](=O)[O-])c2)c2ccccc12`, the inhibition was -5.3% (inactive).
Take `Cc1ccc(-n2c(SCC(=O)Nc3ncc(Cl)cc3Cl)nc3ccccc32)cc1`: the inhibition is 59.3% (inactive).
Then `N#C/C(=C\C=C\c1ccccc1)C(=O)NCc1cccnc1`, with 68.7% (active).
Then `COc1cccc(N(C(=O)c2ccco2)C(C(=O)NC2CCCC2)c2ccc(N(C)C)cc2)c1` (stereo not given), with -6.7% (inactive).
As for `CCOc1ccc(C(=O)CCN2CCCCC2)cc1`, the inhibition was 44% (inactive).
Then `Cc1cccc(C)c1OCC(=O)Nc1cccc(C(=O)O)c1`, with -10.3% (inactive).
Take `CC(C)(C)N1C(=O)[C@H]2[C@@H](c3ccc(Br)cc3)N3C(=O)N(c4cccc(Br)c4)C(=O)[C@@]3(Cc3ccccc3)[C@H]2C1=O`: the inhibition is -11.7% (inactive).
As for `CCOC(=O)c1c(O)c(O)c(C(=O)OCC)n1-c1ccccc1`, the figure is -8.7% (inactive); as for `Oc1ccc(Nc2ncnc3scc(-c4ccccc4)c23)cc1`, 83.6% (active).
On to `COc1cccc(C(=O)N/N=C/C(Br)=C/c2ccccc2)c1`, for which the inhibition is 63.6% (active).
As for `O=Cc1[nH]c2ccccc2c1N(C(=O)CCl)c1ccc([N+](=O)[O-])cc1`, the inhibition was 19.2% (inactive).
Consider `CCC(CC)c1nnc(NC(=O)c2cccc(S(=O)(=O)N3CCc4ccccc43)c2)s1`, for which the inhibition was 56.8% (inactive).
As to `CCOC(=O)C1=C(N)Oc2cc(O)ccc2C1c1ccc(C)cc1` (stereo not given), the inhibition was -17.2% (inactive).
With `CCOc1ccc(/C=C/C(O)=C2/C(=O)NC3(C)CC2c2ccccc2O3)cc1OC` (stereo not given), the inhibition was 46.7% (inactive).
For `Cc1cc(C)c(OCCCCn2cnc3ccccc3c2=O)c(C)c1`, the inhibition was 12.5% (inactive).
`Cc1ccc(-c2c[n+]3c(n2-c2ccccc2)CCC3)cc1`: the inhibition was 25.4% (inactive).
In the case of `CC(=O)N1c2ccccc2C2(O)N=C(C)SC12` (stereo not given), the inhibition was 66.4% (active).
Then `Cc1[nH]c(=O)[nH]c(=O)c1S(=O)(=O)Nc1ccc(Oc2ccccc2)cc1`, with -23.1% (inactive).
